Experimental data taken from PubChem BioAssay.
Active and inactive are the calls of the source.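 Rule for the calls, unless noted: active = fluorescence slope higher than the sample average by over 3 SD (cut at about -0.22 in these data, passing the limit was not always enough); inactive = the rest.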

Columns and labels:
[1] = inhibitors of TNFa-induced NFkB p65 translocation, primary screen, imaging, HUVEC, MLSMR starter and 10KST1 sets (AID 438;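 active = inhibition above 20% together with a positive visual image hit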;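 note: compound added about 3h40 before a 20 min TNFalpha stimulation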;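 for inhibition: signal is the nuclear over cytoplasmic p65 intensity ratio per well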); settings: HUVEC TNFa-induced p65 nuclear translocation; cell count: measured here: nuclei count (cytotoxicity indicator), at 2.08 µM; inhibition: at 2 µM, stronger effect = higher value, 0% TNFa-plus-vehicle, 100% no-TNFa wells
[2] = reduction of polyQ htt aggregates in cells – imaging, exon1htt(103Q)mCFP cells, high-content imaging, primary screen (AID 483;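 active = visual image review flags a hit and inhibition of aggregation exceeds 20%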;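 note: compound exposure lasted 3 days before fixation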;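 for nuclei count: percent of the per-plate median nuclei count of sample wells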); settings: exon1htt(103Q)mCFP cell line, aggregate imaging, at 2 µM; inhibition of aggregation: stronger effect = higher value; nuclei count: measured here: cell count, toxicity
[3] = endothelial E-selectin expression blockers – imaging, HUVEC, immunofluorescence, MLSMR starter and 10KST1 sets, primary screen (AID 487;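 active = visually confirmed hit in the image check and inhibition above 20%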;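 for inhibition: signal is fraction of cell area covered by stained E-selectin grains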;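 for nuclei count: 100% = median nuclei count of all wells on the same plate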); settings: HUVEC TNFalpha-induced E-selectin immunofluorescence imaging, at 2 µM; inhibition: stronger effect = higher value; nuclei count: measured here: cell number, toxicity
[4] = target: Voltage-gated potassium channel subunit beta-2 (Rattus norvegicus) (UniProt P62483); assay: inhibitors of rat Kvbeta2 reductase activity – biochemical, NADPH fluorescence, primary screen (AID 622); settings: recombinant KvBeta, 4-cyanobenzaldehyde reduction, at 10 µM, stronger effect = higher value;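 note: slope of raw intensity against log time taken from 70 to 1610 s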
Sequence of Voltage-gated potassium channel subunit beta-2 (Rattus norvegicus) (P62483 whole entry, looked up): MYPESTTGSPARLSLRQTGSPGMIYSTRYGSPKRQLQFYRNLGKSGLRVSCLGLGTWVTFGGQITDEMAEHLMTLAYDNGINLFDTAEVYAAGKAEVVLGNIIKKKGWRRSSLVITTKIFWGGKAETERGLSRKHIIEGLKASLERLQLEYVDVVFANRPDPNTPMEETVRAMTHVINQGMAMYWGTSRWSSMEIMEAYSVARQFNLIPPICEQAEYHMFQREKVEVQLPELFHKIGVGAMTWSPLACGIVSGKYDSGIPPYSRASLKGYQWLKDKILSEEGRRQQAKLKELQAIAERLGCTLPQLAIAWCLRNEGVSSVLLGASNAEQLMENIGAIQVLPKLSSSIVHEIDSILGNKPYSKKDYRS

[5] = target: Voltage-gated potassium channel subunit beta-2 (Rattus norvegicus) (UniProt P62483); assay: enhancers of rat Kvbeta2 NADPH turnover – biochemical, NADPH fluorescence, primary screen (AID 623;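 active = NADPH fluorescence slope more negative than the mean of all samples by about 3 SD, 99.7% confidence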;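 note: fluorescence intensity change per second fitted from 20 to 320 s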); settings: Recombinant KvBeta, NADPH fluorescence decrease slope, 10 min; at 10 µM; stronger effect = lower value
[6] = target: Alpha-2C adrenergic receptor (Homo sapiens) (UniProt P18825); assay: compounds altering alpha2C-coupled GIRK flux – cell-based, HEK293 alpha2C/GIRK1/2, thallium flux, primary screen (AID 624;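 active = fluorescence slope after compound addition differing from the mean of all screened samples at 99.7% confidence, in either direction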;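 note: slope of fluorescence ratio to pre-addition baseline per second over 15 to 24 s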); settings: thallium flux BTC fluorescence, at 10 µM, actives lie on both sides
Sequence of Alpha-2C adrenergic receptor (Homo sapiens) (P18825 whole entry, looked up): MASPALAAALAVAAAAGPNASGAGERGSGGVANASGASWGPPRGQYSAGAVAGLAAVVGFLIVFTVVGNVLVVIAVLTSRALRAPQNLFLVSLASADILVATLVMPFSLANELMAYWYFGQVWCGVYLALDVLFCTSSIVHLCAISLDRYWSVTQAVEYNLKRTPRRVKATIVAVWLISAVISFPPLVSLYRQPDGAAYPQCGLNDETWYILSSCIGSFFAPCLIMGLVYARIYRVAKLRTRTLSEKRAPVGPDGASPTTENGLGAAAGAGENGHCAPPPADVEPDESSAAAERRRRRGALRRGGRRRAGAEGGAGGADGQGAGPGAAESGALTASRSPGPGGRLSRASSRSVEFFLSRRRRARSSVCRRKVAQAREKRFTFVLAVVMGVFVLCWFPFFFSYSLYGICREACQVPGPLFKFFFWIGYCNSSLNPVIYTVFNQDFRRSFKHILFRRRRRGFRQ

[7] = blockers of RIG-like receptor reporter activation – cell-based, Sendai virus stimulus, luciferase, 10K MLSCN set, TLR/RLR signaling modifier project, primary screen (AID 602276;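 active = inhibition at or above 50% at 10 µM; inactive = inhibition below 50%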;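 note: firefly luciferase from ISG56 promoter only with Renilla not read in this screen; 0% = Sendai virus plus DMSO and 100% = medium plus DMSO without virus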); settings: HEK293 RL24 IRF3 luciferase reporter, at 10 µM, stronger effect = higher value
[8] = TLR3 IRF3 reporter activation blockers – cell-based, poly I:C stimulus, luciferase, 10K MLSCN set, primary screen (AID 602277;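 active = inhibition of the reporter signal at or above 50%; inactive = inhibition below 50%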); settings: HEK293-TLR3 RL24 IRF3 luciferase reporter, at 10 µM, stronger effect = higher value

Compound	cell count [1]	inhibition [1]	inhibition of aggregation [2]	nuclei count [2] [%]	inhibition [3]	nuclei count [3] [%]	fluorescence slope [4]	NADPH fluorescence slope [5]	slope [6]	inhibition [7]	inhibition [8]
O=S(=O)(NCc1cn2ccccc2n1)c1cc(F)ccc1F	282	4.3% (inactive)	19.7% (inactive)	78.5	9.5% (inactive)	88.5	-0.287 (inactive)	-5.3e-05 (inactive)	0.00441 (inactive)	-0.696% (inactive)	8.79% (inactive)
COc1cccc(C2CC(c3ccc(C)cc3)n3nc(N)nc3N2)c1 (stereo unspecified)	510	-0.9% (inactive)	-5.2% (inactive)	106	-34.1% (inactive)	106	-0.615 (inactive)	-2.8e-06 (inactive)	0.00794 (inactive)	9.08% (inactive)	24.7% (inactive)
COc1ccc(C(=O)Nc2ccc(S(=O)(=O)Nc3onc(C)c3C)cc2)cc1	501	3.7% (inactive)	-4.3% (inactive)	110	16.1% (inactive)	111	-0.354 (inactive)	-5.4e-05 (inactive)	0.00607 (inactive)	4.94% (inactive)	2% (inactive)
COC(=O)c1cccc(NC(=O)Cc2coc3cc(OC)ccc23)c1	402	11.4% (inactive)	5.4% (inactive)	75.4	-64.1% (inactive)	120	-0.595 (inactive)	-6.1e-06 (inactive)	0.0055 (inactive)	4.7% (inactive)	-15.2% (inactive)
Cc1noc(/C=C/N(C)C)c1S(=O)(=O)N1CCCC(C(=O)N2CCc3ccccc32)C1 (stereo unspecified)	620	-4% (inactive)	-4.7% (inactive)	86.6	-16.5% (inactive)	95.3	-0.537 (inactive)	-5.3e-05 (inactive)	0.00689 (inactive)	11.8% (inactive)	45.3% (inactive)
Cc1nnc(NC(=O)c2ccco2)s1	697	1.3% (inactive)	-21.8% (inactive)	107	-34.3% (inactive)	110	-0.521 (inactive)	-3.3e-05 (inactive)	0.00691 (inactive)	3.15% (inactive)	14.4% (inactive)
CC1CN(c2nc3ccccc3nc2C(C#N)C(=O)NCc2ccc3c(c2)OCO3)CC(C)O1 (stereo unspecified)	340	4.7% (inactive)	11.1% (inactive)	83.9	-24.9% (inactive)	81.7	-0.347 (inactive)	-5.3e-05 (inactive)	0.00757 (inactive)	18.7% (inactive)	14.5% (inactive)
O=C(NC12CC3CC(CC(C3)C1)C2)N1CCN(C(=O)C2CCCO2)CC1 (stereo unspecified)	434	-10.3% (inactive)	-18.6% (inactive)	100	-186% (inactive)	0.2	-0.392 (inactive)	-7.1e-05 (inactive)	0.00603 (inactive)	18% (inactive)	11.1% (inactive)
CC(CCC(=O)Nc1nncs1)C(=O)O (stereo unspecified)	527	-0.8% (inactive)	1.4% (inactive)	97	-52.1% (inactive)	123	-0.535 (inactive)	-5.2e-05 (inactive)	0.00611 (inactive)	9.72% (inactive)	20.3% (inactive)
O=C(Nc1ccc2c(c1)OCCO2)C1CCCN1S(=O)(=O)c1cccc2cccnc12 (stereo unspecified)	743	4.4% (inactive)	4.5% (inactive)	128	-42.2% (inactive)	106	-0.537 (inactive)	-4.4e-05 (inactive)	0.00567 (inactive)	3.98% (inactive)	22.9% (inactive)
CCc1ccc(N2CC34C=CC(O3)C(C(=O)OC)C4C2=O)cc1 (stereo unspecified)	535	4% (inactive)	11.3% (inactive)	85.3	-7.9% (inactive)	101	-0.589 (inactive)	6.6e-06 (inactive)	0.00784 (inactive)	7.96% (inactive)	30.4% (inactive)
COC(=O)CSc1nnc(-c2cccs2)n1-c1ccc(Cl)cc1	347	12.8% (inactive)	10.2% (inactive)	106	-50.2% (inactive)	119	-0.482 (inactive)	-1.6e-05 (inactive)	0.00413 (inactive)	17% (inactive)	15.7% (inactive)
CC(=O)Nc1ccc(S(=O)(=O)Nc2nc3c(s2)CCCC3)cc1	638	-2.1% (inactive)	41.1% (inactive)	95.3	-46.9% (inactive)	108	-0.54 (inactive)	-4.4e-05 (inactive)	0.00526 (inactive)	5.19% (inactive)	-2.08% (inactive)
Cc1cccc(NC(=O)C2CCCN(C(=O)Nc3ccccc3)C2)c1C (stereo unspecified)	599	-28.6% (inactive)	-9.1% (inactive)	87.8	-9.2% (inactive)	85.7	-0.573 (inactive)	4.6e-05 (inactive)	0.00746 (inactive)	4% (inactive)	-12% (inactive)
O=C(c1ccco1)N1CCN(C(=O)c2cc3c(s2)-c2ccccc2OC3)CC1	684	-5% (inactive)	-23% (inactive)	131	4.9% (inactive)	102	-0.0429 (inactive)	3.2e-05 (inactive)	0.00801 (inactive)	-15% (inactive)	-25.8% (inactive)
CC(=O)NC(CCS(C)(=O)=O)C(=O)Nc1cc(C)on1 (stereo unspecified)	676	-2.9% (inactive)	26.2% (inactive)	62.5	-36.9% (inactive)	114	-0.533 (inactive)	2.6e-05 (inactive)	0.00682 (inactive)	25.9% (inactive)	7.35% (inactive)
CC1CCCCN1S(=O)(=O)c1ccc(NC(=O)c2cccs2)cc1 (stereo unspecified)	678	-14.6% (inactive)	25.4% (inactive)	86.3	-25.1% (inactive)	104	-0.431 (inactive)	9.2e-06 (inactive)	0.00361 (inactive)	-0.562% (inactive)	5.71% (inactive)
Cc1nnc(SCC(=O)N2CCC(C(=O)Nc3nccs3)CC2)n1Cc1ccccc1	405	6.1% (inactive)	8.5% (inactive)	104	10.2% (inactive)	100	-0.604 (inactive)	-4.4e-05 (inactive)	0.00447 (inactive)	18.3% (inactive)	17% (inactive)
Cc1ccc(N=Cc2ccc(O)cc2O)cc1F	334	-13.8% (inactive)	0.1% (inactive)	113	-98.5% (inactive)	107	-0.395 (inactive)	-0.000134 (inactive)	0.00518 (inactive)	13% (inactive)	23.4% (inactive)
CCCC1(C(=O)OC)NC(c2cc(OC)c(OC)c(OC)c2)C2C(=O)N(CC)C(=O)C21 (stereo unspecified)	582	5.5% (inactive)	8.1% (inactive)	111	-37.6% (inactive)	110	-0.48 (inactive)	3.3e-05 (inactive)	0.0052 (inactive)	-10.2% (inactive)	2.76% (inactive)
CCOc1ccc(N(CC(=O)Nc2ccc(C)c(C)c2)S(=O)(=O)c2c(C)noc2C)cc1	713	0% (inactive)	-19.3% (inactive)	86.1	-29% (inactive)	100	-0.554 (inactive)	-7.2e-07 (inactive)	0.00659 (inactive)	13.3% (inactive)	27.5% (inactive)
Cc1nnc2c3ccccc3c(-c3ccccc3)nn12	481	-4.4% (inactive)	-5.8% (inactive)	92.4	-3.3% (inactive)	108	-0.301 (inactive)	-4.7e-05 (inactive)	0.00584 (inactive)	68% (active)	61.1% (active)
CCN1C(=O)Cc2cc(S(=O)(=O)N3CCOCC3)ccc21	675	-2.9% (inactive)	-11.1% (inactive)	121	-38.7% (inactive)	98.4	-0.435 (inactive)	2.6e-05 (inactive)	0.00585 (inactive)	2.07% (inactive)	-4.25% (inactive)
COc1ccc(C2C(C#N)=C(N)Oc3cc4c(cc32)OCO4)cc1 (stereo unspecified)	496	3.5% (inactive)	4.7% (inactive)	105	-103% (inactive)	110	-0.401 (inactive)	-5.6e-05 (inactive)	0.00586 (inactive)	-6.84% (inactive)	59.4% (active)
O=C(C1CCN(S(=O)(=O)c2cccc3cccnc23)CC1)N1CCN(C2CCCCC2)CC1	412	10.7% (inactive)	3.3% (inactive)	69.2	-22.1% (inactive)	106	-0.565 (inactive)	-1.6e-05 (inactive)	0.00678 (inactive)	-4.22% (inactive)	35.6% (inactive)
O=C(COC(=O)C1CC2C=CC1C2)Nc1ccc2c(c1)OC(F)(F)O2 (stereo unspecified)	434	9.3% (inactive)	13.3% (inactive)	89.2	11.1% (inactive)	91.8	-0.437 (inactive)	-6.4e-05 (inactive)	0.00772 (inactive)	15.9% (inactive)	20.1% (inactive)
